# Active and inactive are the calls of the source.
# Key:
# [1] = binders of probe aFSTL3 on microarray, primary screen, stem cell growth factor project, biochemical, small-molecule microarray, fluorescence 635/667 (AID 1064); settings: higher = more signal;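 note: measures binding of the biotinylated anti-FSTL3 antibody to printed compounds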
# [2] = binders from COS7 lysate, DM2A8 probe, primary screen, torsin A project, cell lysate, small-molecule microarray, fluorescence 635/667 (AID 1065); settings: higher = more signal, COS7 lysate expressing mutant human TOR1A
# [3] = binders of probe aFGF2 on microarray, primary screen, stem cell growth factor project, biochemical, small-molecule microarray, fluorescence 635/667 (AID 1067); settings: higher = more signal;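 note: measures binding of biotinylated aFGF2 protein to printed compounds on slides; z-score merges feature fluorescence and signal-to-noise across triplicate slides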
# [4] = binders of probe aFGF10 on microarray, primary screen, stem cell growth factor project, biochemical, small-molecule microarray, fluorescence 635/667 (AID 1071); settings: higher = more signal;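 note: score merges 667 nm spot intensity and signal to noise from triplicate slides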
# [5] = molecular target: Neurogenic locus notch homolog protein 2 (Homo sapiens) (UniProt Q04721); test: Notch2 binders on small-molecule microarrays, primary screen, biochemical, small-molecule microarray, 635 nm fluorescence, stem cell growth factors (AID 1073); settings: Notch2 binding, higher = more signal
# Neurogenic locus notch homolog protein 2 (Homo sapiens), sequence (Q04721 whole entry, looked up, canonical isoform): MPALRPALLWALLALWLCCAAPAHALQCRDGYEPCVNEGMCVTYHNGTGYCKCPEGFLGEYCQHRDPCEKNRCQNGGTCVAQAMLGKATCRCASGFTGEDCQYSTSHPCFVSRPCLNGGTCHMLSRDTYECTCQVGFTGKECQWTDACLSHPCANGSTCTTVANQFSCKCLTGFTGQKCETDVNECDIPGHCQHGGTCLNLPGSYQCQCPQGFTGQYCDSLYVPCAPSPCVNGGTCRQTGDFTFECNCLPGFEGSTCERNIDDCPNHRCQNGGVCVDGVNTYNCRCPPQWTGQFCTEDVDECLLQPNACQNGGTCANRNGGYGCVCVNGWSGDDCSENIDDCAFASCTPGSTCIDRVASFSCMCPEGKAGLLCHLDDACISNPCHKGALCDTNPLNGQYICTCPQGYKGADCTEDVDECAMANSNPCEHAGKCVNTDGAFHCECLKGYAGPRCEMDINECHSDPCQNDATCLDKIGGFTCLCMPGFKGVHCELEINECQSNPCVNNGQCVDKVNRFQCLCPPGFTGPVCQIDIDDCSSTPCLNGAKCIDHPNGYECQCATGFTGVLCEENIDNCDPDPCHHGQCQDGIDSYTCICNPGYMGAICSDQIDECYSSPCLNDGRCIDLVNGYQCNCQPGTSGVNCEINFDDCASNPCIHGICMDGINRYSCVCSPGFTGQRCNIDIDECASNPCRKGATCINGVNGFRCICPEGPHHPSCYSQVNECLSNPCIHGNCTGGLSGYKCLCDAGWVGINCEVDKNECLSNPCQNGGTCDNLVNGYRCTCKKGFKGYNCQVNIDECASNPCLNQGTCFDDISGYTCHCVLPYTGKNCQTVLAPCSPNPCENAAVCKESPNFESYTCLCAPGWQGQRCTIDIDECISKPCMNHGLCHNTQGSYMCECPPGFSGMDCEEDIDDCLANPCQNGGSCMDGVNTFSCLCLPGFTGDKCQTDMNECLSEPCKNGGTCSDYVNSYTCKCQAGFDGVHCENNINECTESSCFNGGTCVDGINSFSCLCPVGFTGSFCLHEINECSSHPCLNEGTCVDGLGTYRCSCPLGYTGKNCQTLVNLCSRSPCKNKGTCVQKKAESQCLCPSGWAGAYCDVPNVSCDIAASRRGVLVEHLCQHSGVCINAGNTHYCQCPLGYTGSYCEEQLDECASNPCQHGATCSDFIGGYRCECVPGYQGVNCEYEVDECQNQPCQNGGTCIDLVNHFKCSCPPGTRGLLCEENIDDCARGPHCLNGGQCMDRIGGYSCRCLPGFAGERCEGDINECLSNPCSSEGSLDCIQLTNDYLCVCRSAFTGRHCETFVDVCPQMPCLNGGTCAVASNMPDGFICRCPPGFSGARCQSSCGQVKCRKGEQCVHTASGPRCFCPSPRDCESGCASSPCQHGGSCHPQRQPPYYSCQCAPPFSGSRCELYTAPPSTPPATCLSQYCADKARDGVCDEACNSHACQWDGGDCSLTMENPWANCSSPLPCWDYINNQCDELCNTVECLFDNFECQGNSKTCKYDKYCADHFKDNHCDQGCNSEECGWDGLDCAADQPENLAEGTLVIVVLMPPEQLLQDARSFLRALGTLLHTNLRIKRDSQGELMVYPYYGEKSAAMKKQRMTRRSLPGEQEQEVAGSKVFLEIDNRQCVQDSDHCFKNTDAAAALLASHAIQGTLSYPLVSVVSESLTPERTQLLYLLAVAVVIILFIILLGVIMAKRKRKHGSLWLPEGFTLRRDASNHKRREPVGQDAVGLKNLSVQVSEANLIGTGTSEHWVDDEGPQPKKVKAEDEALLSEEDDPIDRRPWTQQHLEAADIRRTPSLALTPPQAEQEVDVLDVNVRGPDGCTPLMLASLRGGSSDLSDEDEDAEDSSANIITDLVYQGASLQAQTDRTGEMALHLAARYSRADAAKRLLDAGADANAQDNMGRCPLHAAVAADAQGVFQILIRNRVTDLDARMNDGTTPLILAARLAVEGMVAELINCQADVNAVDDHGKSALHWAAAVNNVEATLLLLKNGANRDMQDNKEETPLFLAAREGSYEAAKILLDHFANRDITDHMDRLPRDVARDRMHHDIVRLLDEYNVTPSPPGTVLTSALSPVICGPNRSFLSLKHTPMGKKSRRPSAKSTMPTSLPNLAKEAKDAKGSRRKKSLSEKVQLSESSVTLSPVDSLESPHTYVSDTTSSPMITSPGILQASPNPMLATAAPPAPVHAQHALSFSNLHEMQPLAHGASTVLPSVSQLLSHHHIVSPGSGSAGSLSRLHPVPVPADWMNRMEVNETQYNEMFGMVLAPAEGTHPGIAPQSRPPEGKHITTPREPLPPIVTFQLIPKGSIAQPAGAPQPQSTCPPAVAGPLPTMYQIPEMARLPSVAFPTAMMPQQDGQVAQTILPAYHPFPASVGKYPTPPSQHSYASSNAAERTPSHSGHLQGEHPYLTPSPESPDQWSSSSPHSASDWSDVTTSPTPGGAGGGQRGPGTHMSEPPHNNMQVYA
# [6] = molecular target: Pro-neuregulin-1, membrane-bound isoform (Homo sapiens) (UniProt Q02297); test: NRG1 binders on small-molecule microarrays, primary screen, psychiatric disease protein project, biochemical, small-molecule microarray, fluorescence 635/667 (AID 1075); settings: NRG1 binding, 635 nm fluorescence, higher = more signal;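 note: score combines 667 nm spot fluorescence with signal to noise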
# Pro-neuregulin-1, membrane-bound isoform (Homo sapiens), sequence (Q02297 whole entry, looked up, the tested form may be a part, canonical isoform): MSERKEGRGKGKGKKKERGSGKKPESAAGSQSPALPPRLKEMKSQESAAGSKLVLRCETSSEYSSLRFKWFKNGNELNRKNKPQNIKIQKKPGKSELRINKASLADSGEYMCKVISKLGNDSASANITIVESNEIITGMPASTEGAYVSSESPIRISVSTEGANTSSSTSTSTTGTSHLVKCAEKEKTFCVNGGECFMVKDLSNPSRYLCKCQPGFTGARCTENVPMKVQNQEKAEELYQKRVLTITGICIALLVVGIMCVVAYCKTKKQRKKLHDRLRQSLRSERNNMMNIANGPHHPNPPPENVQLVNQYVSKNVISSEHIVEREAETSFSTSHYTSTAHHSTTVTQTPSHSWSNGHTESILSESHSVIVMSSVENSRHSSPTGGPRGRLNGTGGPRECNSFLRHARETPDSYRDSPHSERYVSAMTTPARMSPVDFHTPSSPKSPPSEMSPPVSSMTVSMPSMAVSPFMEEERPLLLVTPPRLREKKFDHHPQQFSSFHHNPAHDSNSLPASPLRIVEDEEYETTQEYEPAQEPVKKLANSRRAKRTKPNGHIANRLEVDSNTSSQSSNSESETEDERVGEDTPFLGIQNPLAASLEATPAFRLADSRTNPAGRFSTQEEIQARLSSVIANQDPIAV
# [7] = tested on: Neuregulin-1 EGF-like domain; test: binders of neuregulin-1 EGF-like domain, primary screen, biochemical, small-molecule microarray, 635 nm fluorescence (AID 1081); settings: small-molecule microarray binding, higher = more signal;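 note: binding of the protein to compounds printed on small-molecule microarray slides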
# [8] = FRG1 promoter luciferase signal modulators, primary screen, FRG1 inhibition for FSHD, cell-based, C2C12 myotubes, firefly/Renilla luciferase, luminescence (AID 1084); settings: higher = more signal, called active from +8 up or from −8 down
# [9] = binders of probe aFST on microarray, primary screen, stem cell growth factor project, biochemical, small-molecule microarray, fluorescence 635/667 (AID 1086); settings: higher = more signal;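 note: score merges 667 nm fluorescence with signal-to-noise of each printed compound spot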
# [10] = binders of probe aHhip on microarray, primary screen, stem cell growth factor project, biochemical, small-molecule microarray, fluorescence 635/667 (AID 1087); settings: higher = more signal;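 note: score merges spot fluorescence at 667nm with spot signal to noise ratio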
# [11] = tested on: PRMT1 (protein arginine N-methyltransferase 1); test: PRMT1 binders on small-molecule microarrays, primary screen, biochemical, small-molecule microarray, 635 nm fluorescence (AID 1088); settings: small-molecule microarray binding, higher = more signal;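 note: binding of Prmt1 protein to compounds spotted on small-molecule microarray slides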
# [12] = yeast growth modulation, basal conditions, primary screen, YJM789 clinical isolate, OD600, 24 h (AID 1089);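 note: growth of clinical yeast isolate S. cerevisiae YJM 789 seeded 1000 cells per well; test concentration not given here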; settings: S. cerevisiae YJM789 growth, higher = more signal, called active from +8 up or from −8 down
# [13] = fission yeast growth modulation, primary screen, strain 972, OD600, 24 h, no modulator (AID 1090);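 note: basal condition with compound alone and no growth modifier present; test concentration not given here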; settings: S. pombe 972 growth, higher = more signal, called active from +8 up or from −8 down
# [14] = S. cerevisiae growth modulation with rapamycin, primary screen, strain BY4716, OD600, 96 h (AID 1091); settings: higher = more signal, called active from +8 up or from −8 down; note: test concentration not given here
# [15] = molecular target: Torsin-1A-interacting protein 2 (Homo sapiens) (UniProt Q8NFQ8); test: LULL1 binders on small-molecule microarray, primary screen, cell lysate, human LULL1 lysate, 635/667 nm fluorescence (AID 1092); settings: hLULL1 lysate binding, 635 nm fluorescence, higher = more signal;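 note: probe is lysate of COS7 cells overexpressing human LULL1; score merges per-feature 667 nm fluorescence with signal-to-noise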
# Torsin-1A-interacting protein 2 (Homo sapiens), sequence (Q8NFQ8 whole entry, looked up): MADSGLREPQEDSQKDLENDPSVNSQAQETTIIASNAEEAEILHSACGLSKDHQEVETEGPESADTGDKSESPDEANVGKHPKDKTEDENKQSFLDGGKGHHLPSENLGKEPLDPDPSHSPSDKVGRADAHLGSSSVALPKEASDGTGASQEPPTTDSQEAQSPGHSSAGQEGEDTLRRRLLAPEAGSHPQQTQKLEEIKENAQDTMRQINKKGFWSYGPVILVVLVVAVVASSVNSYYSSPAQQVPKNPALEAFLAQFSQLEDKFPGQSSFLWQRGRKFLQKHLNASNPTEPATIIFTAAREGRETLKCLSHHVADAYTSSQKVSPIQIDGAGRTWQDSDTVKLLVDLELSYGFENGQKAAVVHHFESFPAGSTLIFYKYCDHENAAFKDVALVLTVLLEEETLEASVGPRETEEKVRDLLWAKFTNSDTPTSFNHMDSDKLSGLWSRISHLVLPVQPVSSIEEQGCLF
# [16] = E. coli growth modulation, two-sided OD650, primary screen, E. coli filamentation project, strain DRC41, 24 h (AID 1093); settings: OD650, 24 h, higher = more signal, called active from +8 up or from −8 down;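 note: MC1000 strain lacking acrAB efflux and sulA so SOS filamentation is blocked; test concentration not given here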
# [17] = small-molecule microarray binders of probe aLefty2, primary screen, biochemical, biotinylated probe, 635/667 nm fluorescence (AID 1094); settings: higher = more signal;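 note: score merges spot fluorescence near 667 nm with spot signal-to-noise ratio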
# [18] = tested on: Noggin (protein binding on small-molecule microarray); test: Noggin binders on small-molecule microarray, primary screen, biochemical, 635/667 nm fluorescence (AID 1095); settings: 635 nm fluorescence, higher = more signal;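 note: score merges 667 nm feature fluorescence with signal to noise over triplicate slides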
# [19] = molecular target: Neurogenic locus notch homolog protein 3 (Homo sapiens) (UniProt Q9UM47); test: NOTCH3 binders on small-molecule microarray, primary screen, biochemical, 635/667 nm fluorescence (AID 1096); settings: NOTCH3 binding, 635 nm fluorescence, higher = more signal
# [20] = small-molecule microarray binders of probe aEGFR, primary screen, biochemical, biotinylated probe, 635/667 nm fluorescence (AID 1097); settings: higher = more signal;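 note: probe is a biotinylated anti-EGFR antibody binding compounds printed on slides; score combines fluorescence near 667 nm and signal to noise of each spot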
SMILES,composite z-score [1],composite z-score [2],composite z-score [3],composite z-score [4],composite z-score [5],composite z-score [6],composite z-score [7],z-score [8],composite z-score [9],composite z-score [10],composite z-score [11],z-score [12],z-score [13],z-score [14],composite z-score [15],z-score [16],composite z-score [17],composite z-score [18],composite z-score [19],composite z-score [20]
O=C1O[C@@H](c2ccccc2)[C@@H](c2ccccc2)N2[C@@H](c3ccccc3OCCO)[C@]3(C(=O)Nc4ccc(C#CCCO)cc43)[C@@H](C(=O)N3CCCCCCC3)[C@H]12,4.01,2.76,1.1,1.47,1.83,2.86,1.35,-3.55 (inactive),3.89,2.64,1.53,0.295 (inactive),-4.61 (inactive),1.33 (inactive),5.16,-0.798 (inactive),1.99,2.28,1.01,1.49
N#Cc1ccc(C(O)C2C=CC3C(=O)N(c4ccccc4)C(=O)C3N2Nc2ccccc2)cc1 (stereo not given),0.396,0.0518,0.129,0.77,1.32,1.19,1.08,-0.627 (inactive),0.833,-0.069,0.0016,0.953 (inactive),-0.145 (inactive),-0.248 (inactive),2.62,0.445 (inactive),0.443,-0.383,0.744,0.104
CC(C)N1C(=O)c2ccccc2[C@@H](C(=O)NC2CC2)[C@@H]1c1ccc(CO)cc1,-0.236,-0.184,-0.0615,0.0389,-0.425,0.933,1.3,0.216 (inactive),-0.593,-0.189,0.672,-0.904 (inactive),-0.826 (inactive),-0.39 (inactive),0.968,0.141 (inactive),-0.117,0.521,-0.201,-0.156
C[N+](C)(C)CCCCCCNC(=O)[C@H]1C[C@H]2C(=O)N[C@@H](Cc3ccccc3)C(=O)N2[C@H]1c1ccc(O)cc1,0.18,0.375,-0.0853,0.316,0.224,0.736,1.21,2.26 (inactive),-0.0859,0.0373,1.53,-0.327 (inactive),0.162 (inactive),0.0818 (inactive),2.56,0.441 (inactive),-0.0769,1.18,0.98,-0.136
C=CCOC(=O)[C@H]1[C@@H]2C(=O)O[C@@H](c3ccccc3)[C@@H](c3ccccc3)N2[C@@H](c2ccc(OCCOC(=O)[C@H]3C[C@H]4C(=O)N[C@@H](CC(C)C)C(=O)N4[C@H]3c3cccc(OCCO)c3)cc2)[C@]12C(=O)Nc1ccc(I)cc12,-0.475,0.178,-0.0442,0.823,0.919,-0.403,1.17,0.842 (inactive),0.157,0.0373,1.48,0.219 (inactive),0.46 (inactive),2.8 (inactive),2.76,-0.266 (inactive),-0.0416,0.972,0.97,0.0436
C=CCNC(=O)[C@@H]1[C@H]2C(=O)O[C@H](c3ccccc3)[C@H](c3ccccc3)N2[C@H](c2ccc(O)cc2)[C@@]12C(=O)N(C(=O)OCCOC)c1ccc(C#CC3(O)CCCCCC3)cc12,0.564,-0.548,-0.176,-1.52,-2.26,-0.712,-0.895,-0.659 (inactive),-1.19,-0.312,-0.14,-0.857 (inactive),0.183 (inactive),-0.26 (inactive),-1.28,1.23 (inactive),0.143,-0.669,-0.904,-0.305
CCOC(=O)[C@H]1[C@@H]2C(=O)N3CCC[C@H]3[C@H](O[Si](C(C)C)(C(C)C)C(C)C)[C@H]2C=C2CCN(S(=O)(=O)c3ccc(C)cc3)C[C@H]21,-0.646,0.336,-0.118,0.248,0.966,0.319,1.08,-0.647 (inactive),0.125,-0.164,1.55,-0.212 (inactive),-0.772 (inactive),1.04 (inactive),2.38,-0.717 (inactive),-0.0795,0.55,1.09,-0.0978
CC(C)(C)OC(=O)CC[C@@]1(C(=O)NCc2ccccc2)N=C(c2ccc(OCCCO)cc2)O[C@@H]1c1ccccc1N=[N+]=[N-],0.418,0.559,0.246,0.885,1.64,1.75,0.968,1.16 (inactive),1.13,0.0115,1.56,0.704 (inactive),0.501 (inactive),3.64 (inactive),3.25,0.516 (inactive),0.372,0.878,1.05,0.224
COc1ccccc1CN1C(=O)c2ccccc2[C@@]2(Cc3ccccc3N(CC(F)(F)F)C2=O)[C@@H]1c1ccc(CO)cc1,-0.951,0.252,-0.226,-0.244,0.166,-0.226,0.778,-3.55 (inactive),-0.29,-0.403,0.955,0.17 (inactive),0.181 (inactive),-1.7 (inactive),0.104,1.07 (inactive),-0.332,1.18,0.538,-0.322
COc1ccc([Si](C)(C)[C@@H]2[C@@H](CC(=O)N(CCO)Cc3ccccc3)O[C@]3(C(=O)N(c4ccccc4)c4ccccc43)[C@H]2C)cc1,-0.337,0.326,-0.0455,0.276,0.212,0.954,1,-2.62 (inactive),0.593,-0.0994,1.56,-0.14 (inactive),0.001 (inactive),0.842 (inactive),2.26,1.01 (inactive),-0.0722,1.26,1.1,-0.0512
O=C1c2ccccc2[C@](Cc2ccccc2I)(C(=O)NCC(F)(F)F)[C@H](c2ccc(CO)cc2)N1C1CCCCC1,-0.0894,-0.089,0.0772,0.94,1.14,1.76,0.985,-0.85 (inactive),0.593,-0.134,1.56,0.0808 (inactive),-1.76 (inactive),-0.0447 (inactive),3.02,1.38 (inactive),-0.0408,0.169,1.08,-0.0315
CCCCN1CC=CC23O[C@@H]4/C=C\CCC(C)OC(=O)C4[C@H]2C(=O)N(C(CO)C(C)C)[C@@H]3C1=O (stereo not given in full),-0.513,0.642,-0.0976,0.291,-0.358,0.362,1.45,-0.095 (inactive),-0.19,-0.201,0.738,-0.824 (inactive),-0.753 (inactive),-0.528 (inactive),2.77,-0.318 (inactive),-0.166,0.21,0.395,-0.123
Cc1ccc(S[C@]2(C(=O)NCC(F)(F)F)CC(=O)N(Cc3ccccc3C(F)(F)F)[C@@H]2c2ccc(CO)cc2I)cc1,0.52,-0.893,-0.157,-0.954,-1.15,-0.12,0.124,-1.24 (inactive),-0.818,-0.236,-0.987,-1.54 (inactive),-2.79 (inactive),1.65 (inactive),0.779,0.625 (inactive),-0.072,-0.859,-1.45,-0.254
O=C1O[C@@H](c2ccccc2)[C@@H](c2ccccc2)N2[C@@H](c3ccc(OCCO)cc3)[C@]3(C(=O)Nc4ccccc43)[C@@H](C(=O)O)[C@H]12,0.161,0.144,-0.0336,1.02,0.381,1.5,1.45,-0.0089 (inactive),0.0284,-0.407,0.194,0.264 (inactive),-0.272 (inactive),-0.219 (inactive),3.09,0.852 (inactive),0.176,-0.179,-0.239,0.247
C=CCNC(=O)[C@H]1[C@@H]2C(=O)O[C@@H](c3ccccc3)[C@@H](c3ccccc3)N2[C@@H](c2ccc(O)cc2)[C@]12C(=O)Nc1ccc(C#CC3(O)CCCCCC3)cc12,0.0935,1.01,-0.0293,0.254,-0.459,0.865,0.718,-0.246 (inactive),0.168,0.312,1.55,-0.494 (inactive),0.369 (inactive),0.335 (inactive),3.03,-1.08 (inactive),-0.0953,1.09,0.354,-0.0896
CN1C(=O)C2C=CC(C(O)c3cccc(O)c3)N(Nc3ccccc3)C2C1=O (stereo not given),-0.0512,-0.201,0.0121,0.518,0.768,1.9,1.25,0.737 (inactive),0.495,0.0808,-0.0187,0.637 (inactive),1.62 (inactive),1.1 (inactive),0.684,-0.509 (inactive),0.0004,0.215,0.764,-0.0251
COc1ccc(CCN2C(=O)[C@@]3(Cc4ccccc42)c2ccccc2C(=O)N(Cc2ccccc2OC)[C@H]3c2ccc(CO)cc2)cc1,0.502,-0.277,0.0252,-0.0162,-0.779,-0.634,-0.322,-1.01 (inactive),-0.275,0.21,0.177,-0.585 (inactive),-1.23 (inactive),-1.42 (inactive),1.66,0.237 (inactive),0.0877,-1.36,-0.642,-0.204
O=C1OCCC/C=C\[C@H]2OC34C=CCN(CCN5CCOCC5)C(=O)[C@H]3N(CCCCCCO)C(=O)[C@@H]4C12 (stereo not given in full),0.0814,2.31,-0.171,-0.291,-0.0784,1.91,1.17,-1.05 (inactive),-0.151,-0.0994,0.733,-1.84 (inactive),-1.29 (inactive),-0.529 (inactive),2.39,1.33 (inactive),-0.166,-0.0171,0.18,-0.0953
[N-]=[N+]=NCc1ccccc1[C@H]1OC(c2ccc(OCCCO)cc2)=N[C@@]1(CCS(=O)(=O)c1ccccc1)C(=O)NCC(O)CO (stereo not given in full),0.115,-0.191,0.252,0.564,1.47,1.25,1.36,0.515 (inactive),1.46,0.126,1.56,0.633 (inactive),-0.107 (inactive),3.65 (inactive),3.79,-0.28 (inactive),0.0761,0.286,1.06,0.178

# Source: PubChem BioAssay
